# NR0B1 inh: inhibits human nuclear receptor DAX1 | P51843 | HEK293 Gal4-DAX1 luciferase reporter, luminescence | inhibition, % at 6.75 µM | 340,000 tested, 0.99% active | AID 504766;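 active means inhibition above the mean over all tested compounds plus 3 SD, cut at about 4.2% in these data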;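 further: 0% = DAX1-transfected cells with DMSO and 100% = empty-vector control cells with DMSO; inhibition shows as a rise in luminescence from relieved DAX1 repression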
# Target sequence (P51843 207-470 limits assumed): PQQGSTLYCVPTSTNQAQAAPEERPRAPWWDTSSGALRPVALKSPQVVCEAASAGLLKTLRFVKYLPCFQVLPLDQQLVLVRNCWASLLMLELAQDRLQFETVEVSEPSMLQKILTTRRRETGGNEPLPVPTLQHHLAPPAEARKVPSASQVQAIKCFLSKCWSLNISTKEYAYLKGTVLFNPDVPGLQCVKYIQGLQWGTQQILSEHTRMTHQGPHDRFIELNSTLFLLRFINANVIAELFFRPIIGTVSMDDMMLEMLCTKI
# AHR act: human AHR activation; activation, % at 5 µM; P35869; AHR-responsive luciferase reporter cells, luminescence; 320,000 tested, 2.5% active; in the data active means activation above about 47%;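 further: 0% = vehicle wells and 100% = reference agonist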
# GAA850 FXN act: activators of GAA850 frataxin (FXN) promoter. 360,000 tested, 0.56% active. HEK293 lucGAA850 FXN promoter luciferase reporter, 24 h; percent of 10 µM SAHA response. activation, % at 6 µM;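 active means activation above the average of all compounds screened plus 3 SD, cutoff fixed separately per campaign, cut at about 7.5% in these data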;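 further: 0% = DMSO wells and 100% = 10 µM SAHA wells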
# HSF1 inh: HSF1 inhibition; NIH3T3-HGL HSE-luciferase, MG132-induced, luminescence 8 h; hits give low values; activity change, negative = inhibition, % at 7.5 µM (by protocol); 300,000 tested, 0.77% active;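 active means more than half of replicate wells show activity change below -50%, luminescence cut by over half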;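 further: luciferase reports HSF-1 transcriptional activity via heat shock element; 0% = median of DMSO wells and -100% = zero luminescence signal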
# HSP90 inh: blocks HSP90-mediated luciferase refolding in reticulocyte lysate. inhibition, % at 5.6 µM. Rabbit reticulocyte lysate, luciferase refolding luminescence, 3 h. 290,000 tested, 0.91% active. AID 1789;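 active means inhibition above the screen-wide mean plus 3 SD, computed separately per campaign, cut at about 16% in these data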;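 further: 0% = DMSO wells and 100% = 60 µM geldanamycin wells; inhibitors lower the luminescence because luciferase stays unfolded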
# HSF1 activator: increases HSF-1 driven luciferase reporter signal. NIH3T3-HGL HSF-1 luciferase reporter, MG132, 8 h; 100% = twice DMSO control signal. activation, % at 9 µM. 300,000 tested, 1.7% active;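 active means mean replicate activation of at least 50% with a set share of replicates each reaching 50%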;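 further: 0% = median of the neutral control wells and 100% = twice that signal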
# An asterisk follows results filed as active; ? = inconclusive; / = no result shown. Most compounds without a hit are left out; they make up all but 5.9% or so of the library.
SMILES,NR0B1 inh,AHR act,GAA850 FXN act,HSF1 inh,HSP90 inh,HSF1 activator
Cc1cc(C2=CC(=O)C[C@H](c3ccc4c(c3)OCO4)C2)ccc1F,0.1,79.0*,2.5,/,/,/
CNc1nc(NCc2ccc(N(C)C)cc2)c2sccc2n1,/,/,2.6,/,/,/
CCOc1ccc(OCC)c(NC(=O)c2ccc(CNc3c(N4CCCC4)c(=O)c3=O)cc2)c1,6.3*,3.1,-0.7,-4.2,-1.2,-21.9
COc1ccc(-c2c(C)nc3c(-c4ccccn4)cnn3c2N)cc1,0.7,/,3.9,-12.7,14.1,-8.9
O=C(Nc1ccccc1)N1CCN(Cc2ccc3c(c2)OCO3)CC1,-0.9,-0.4,1.8,-0.1,3.9,6.5
COc1ccc(Cl)cc1NC(=O)c1cnc2n(c1=O)CCS2,1.8,13.4,-0.3,-1.1,/,4.5
O=C(Nc1cnn(Cc2ccc(F)cc2)c1)c1cc(-c2ccco2)on1,-1.8,13.6,0.6,-54.5*,-3.0,-66.4
CCOc1ccc(OCCC(=O)OCC(=O)Nc2cc(OCC)c(N3CCOCC3)cc2OCC)cc1,0.0,8.1,1.1,85.4,/,111.2*
Cc1cc(C)c(C#N)c(SCc2nc3ccccc3c(=O)[nH]2)n1,0.3,51.4*,7.6,-2.7,4.2,-20.1
CCCN(CC(=O)Nc1ccccc1C)C(=O)c1ccc(C)c(S(=O)(=O)N2CCCCC2)c1,-0.7,1.8,-0.1,4.2,/,16.2
CCOc1ccc(-n2ccnc(SCC(=O)Nc3ccc(CC)cc3)c2=O)cc1,-1.0,2.2,0.5,2.9,/,8.6
CC1=CC2=C(OC1N(C)C)c1cccc3cccc(c13)C2=O (stereo unspecified),-0.7,7.0,-3.6,35.3,0.6,63.3*
Cc1ccc(NC(=O)/C=C2\NC(=O)CS2)cc1,1.4,60.6*,1.3,5.5,3.8,32.7
CCCCCn1c(NC(=O)c2ccco2)c(S(=O)(=O)c2ccc(C)cc2)c2nc3ccccc3nc21,1.2,-0.8,0.1,29.5,16.4*,41.9
CCOC(=S)SCc1cn2cccc(C)c2n1,5.0*,12.9,1.9,19.3,0.4,33.4
Cc1cc(C)nc(NC(=O)c2cnc3sccn3c2=O)n1,-0.4,70.4*,-0.6,-4.4,3.3,-5.5
NC(=O)c1ccccc1Nc1nc(NCCO)nc(N2CCCC2)n1,4.4*,3.8,-0.1,-4.3,/,7.1
NC(c1ccccc1)c1csc(Nc2ccc(C(=O)c3ccccc3)cc2)n1 (stereo unspecified),/,/,-0.3,/,/,/
O=C(Nc1cccnc1)c1ccc(-c2ccccc2)cc1,3.0,3.7,2.4,27.7,-4.8,65.7*
O=[N+]([O-])c1ccc(OCn2cncn2)cc1,-0.2,-0.5,1.4,2.7,/,-2.8
CC(OC(=O)/C=C/c1ccc2ccccc2n1)C(=O)Nc1ccc(S(N)(=O)=O)cc1 (stereo unspecified),-1.9,9.4,-3.2,45.2,/,?
Nc1nnc(SCC(=O)NNC(=O)c2ccccc2)s1,-0.8,/,0.9,/,/,/
CC1CCCC/C1=N\NC(=S)Nc1ccccc1 (stereo unspecified),2.6,59.9*,4.1,-15.1,0.1,-6.5
Cc1cc(C(=O)c2ccccc2)c(NC(=O)CN2CCOCC2)s1,0.6,1.2,-1.8,-2.4,-0.7,-0.7
CCOC(=O)c1ccc2nc(Nc3nc4ccc(F)cc4s3)sc2c1,-4.4,-10.2,-6.6,-80.0*,11.9,-82.4
SMILES,NR0B1 inh,AHR act,GAA850 FXN act,HSF1 inh,HSP90 inh,HSF1 activator
O=C(NCc1ccc(Cl)cc1)c1ccc(CNc2c(N3CCCC3)c(=O)c2=O)cc1,-1.5,5.5,1.7,-7.7,5.6,-5.2
COc1ccc(C(O)c2nc(-c3ccccc3C)cs2)cc1 (stereo unspecified),/,/,0.5,/,/,/
O=[N+]([O-])c1cc(-c2cnc3ccccc3n2)ccc1Cl,2.7,30.4,3.3,12.6,0.5,25.7
O=C1N=C(N2CCCCC2)S/C1=C\c1ccc(Br)cc1,0.2,17.0,2.5,15.5,1.6,37.9
Clc1cccc(Cl)c1-c1noc(-c2ccno2)n1,0.0,0.8,1.5,-1.0,0.6,7.2
CCCc1cc(=O)[nH]c(SCC(=O)Nc2cc(S(=O)(=O)N3CCOCC3)ccc2N(CC)CC)n1,0.3,1.1,0.9,/,/,/
O=C1c2ccccc2C(=O)N1CCOc1ccccc1Cl,0.5,40.3,3.8,30.6,-1.6,71.1*
CC(C)n1cnc2c(Nc3cccc(F)c3)nc(NCCO)nc21,-1.5,66.4*,2.5,-11.7,/,-20.9

# Screening results as filed in PubChem BioAssay.
